# Compound activity as filed in PubChem BioAssay.
# D1 agonist = activates the human D1 dopamine receptor. P21728. HEK293 T-REx D1 cells, calcium flux, agonist mode. activation, % at 2 µM. 360,000 compounds, 1% hits. AID 504660; in the data active means activation above about 30%; further: 0% is about no effect
#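 Inducible HEK293 T-REx D1 cells, force-coupled to calcium signalling, were plated at 4000 cells/well with tetracycline and held overnight at 30 C. After no-wash calcium dye loading, compound-evoked calcium rise over 180 s flagged agonists.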
# DRD3 agonist = agonists of human D3 dopamine receptor; P35462; max activation, %; D3R DiscoveRx beta-arrestin cells, luminescence, 90 min; 410,000 compounds, 0.58% hits; in the data active means max activation above about 30%; further: 0% is about no effect
# Target sequence (P35462 whole entry, looked up): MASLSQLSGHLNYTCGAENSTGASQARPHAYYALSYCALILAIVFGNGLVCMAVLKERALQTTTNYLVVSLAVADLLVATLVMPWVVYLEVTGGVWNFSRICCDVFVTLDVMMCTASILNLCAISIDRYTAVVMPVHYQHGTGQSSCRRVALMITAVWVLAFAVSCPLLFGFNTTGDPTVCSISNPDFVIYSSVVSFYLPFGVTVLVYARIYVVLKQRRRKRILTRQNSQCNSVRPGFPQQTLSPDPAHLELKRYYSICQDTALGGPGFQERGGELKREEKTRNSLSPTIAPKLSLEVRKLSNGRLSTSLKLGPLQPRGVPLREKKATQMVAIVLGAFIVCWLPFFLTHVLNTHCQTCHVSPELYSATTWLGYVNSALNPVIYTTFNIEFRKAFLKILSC
#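 Cells at 1500/well, incubated overnight, then treated with pinned compounds (dopamine as control) for 90 min at 37 degrees C. DiscoveRx reagent added for 30 - 60 minutes at room temperature; luminescence read.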
# D1 PAM = potentiators of human D1 dopamine receptor; P21728; HEK293 TREx D1 cells, calcium flux, dopamine EC20 potentiation; potentiation, % at 10 µM; 360,000 compounds, 0.036% hits; AID 504651; in the data active means potentiation above about 30%; further: 0% is about no effect
# D3 antag = blocks the human D3 dopamine receptor; 360,000 compounds, 2.5% hits; D3R cells, DiscoveRx beta-arrestin luminescence, antagonist mode; stronger effect = lower value; P35462; AID 652054; max response, negative = inhibition, %; in the data active means max response below about -50%; inconclusive means no clear call, values can overlap the other calls; further: on the % scale 0 is the no-effect control and ±100 the full control effect
#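 Cells expressing the human receptor were seeded at 1500 cells/well, incubated overnight at 37 degrees C in 5% CO2, then exposed to library compounds with dopamine controls for 90 minutes at 37 degrees C before luminescent detection.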
# D1 antagonist = blocks dopamine activation of the human D1 receptor; P21728; HEK293 TREx D1 cells, calcium flux, dopamine EC80; stronger effect = lower value; activity change, negative = inhibition, % at 10 µM; 360,000 compounds, 3.2% hits; AID 504652; in the data active means activity change below about -30%; further: on the % scale 0 is the no-effect control and ±100 the full control effect
#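 Compound effects on dopamine-evoked calcium signalling were measured in tetracycline-induced HEK293 Trex D1 cells. Dopamine at EC80 followed a 180 s compound pre-read, and fluorescence was tracked kinetically for 180 s more.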
# Numbers without * were called inactive; ? = inconclusive; · = not tested or not shown; ! = not confirmed by another sample. Shown are actives, neighbours in structure and some others; about 6% of the full set was active somewhere.
SMILES,D1 agonist,DRD3 agonist,D1 PAM,D3 antag,D1 antagonist
O=S(=O)(Nc1ccon1)c1cc(Cl)ccc1Cl,1,1,-2,5,-6
Cc1ccc(Cl)c(OCCCN(C)Cc2ccccc2)c1,7,-22,-3,?,-55*
O=C(Cc1cccs1)Nc1cccc(-c2nc3ccccc3o2)c1,2,-1,0,3,-47*
COCc1cccc(-c2csc(C(C)(O)c3cccc(F)c3)n2)c1 (stereo not drawn),·,-21,·,-90*,·
Cc1sc2ncnc(NCC3CCCO3)c2c1C (stereo not drawn),12,5,-5,19,-30*
CN(C)C(CNc1ncnc2sc3c(c12)CCCCC3)c1ccco1 (stereo not drawn),4,-14,0,-29,-5
COc1ccccc1OCCNC(=O)Cc1ccc(Cl)c(Cl)c1,4,-9,-3,-9,-34*
COCCCNC(=O)CNC(=S)N(Cc1ccccc1F)C1CCCCC1,2,2,-1,4,9
COc1ccc(-n2nc(C(=O)c3cccs3)cc(-c3nc4ccccc4[nH]3)c2=N)cc1,4,-6,-2,-56*,-8
Cc1ccc(NC2=C(CC(=O)O)C(c3ccc(F)cc3)N(c3ccc(C)cc3)C2=O)cc1 (stereo not drawn),1,8,-2,·,-1
COc1cc(OC)c(C#N)c(S(=O)(=O)Cc2ccccc2)c1,1,-9,0,-16,-11
CN1CCN(S(=O)(=O)c2ccc(NC(=O)c3ccc(Br)s3)cc2)CC1,14,-19,-16,-22,-46*
O=C(CCN1CCN(c2ccccc2)CC1)N/N=C/c1ccc([N+](=O)[O-])o1,-4,-5,-8,-15,-43*
CCOc1ccc(NC(=O)CN(C)C2=NS(=O)(=O)c3ccccc32)cc1,·,-1,·,-20,·
O=C(C[n+]1ccc2ccccc2c1)Nc1cc(C(F)(F)F)ccc1Cl,2,-36,-7,-68*,3
CCOC(=O)/C(=C/c1c(C)n(C)c2ccc([N+](=O)[O-])cc12)C(C)=O,0,-9,-4,-54*,14
CC(NC(=O)c1ccc(N2Cc3ccccc3Oc3ncccc32)s1)c1ccccc1 (stereo not drawn),1,-4,-4,·,7
CN(C)CCCNS(=O)(=O)c1ccc(N2CCC(c3ccc(Cl)cc3)=N2)cc1,42*,·,-6,·,-19
CCN1C(=S)SC(=O)C1=C1C=C(C)N(CCOC)C(C)=C1,45*,·,5,·,10
Cc1cc(NC(=O)C2CC=CCC2C(=O)O)no1 (stereo not drawn),-1,2,-2,-54*,6
O=C(CN1CCN(c2ncc(C(F)(F)F)cc2Cl)CC1)N1CCN(c2ncc(C(F)(F)F)cc2Cl)CC1,3,0,-6,-61*,-4
Cc1cccc(N(C)C(=O)Cn2cnc3nc4c(cc3c2=O)CCCC4)c1,2,-13,2,·,10
CCc1ccc(S(=O)(=O)c2nnn3c2nc(Nc2cc(OC)ccc2OC)c2sccc23)cc1,0,9,-2,·,12
CCCC(=O)OCc1cnc(C)c2oc(=O)c(C(=O)Nc3ccc(F)cc3C)cc12,-1,6,0,·,-17
CCN1CCN(c2ccc(NC(=O)c3ccc(Br)o3)cc2)CC1,3,-2,-7,0,12
SMILES,D1 agonist,DRD3 agonist,D1 PAM,D3 antag,D1 antagonist
O=C(O)C(c1ccccc1)N1C(=O)/C(=C\c2ccc(O)c(O)c2)SC1=S (stereo not drawn),23,-2,1,?,-3
CCn1c2ccccc2c2nnc(SCC(=O)Nc3ccccc3OC)nc21,5,-4,-1,·,-33*
COC(=O)c1ccc2nc(-c3ccc(C)cc3)c(Cc3cccc(F)c3)n2c1,·,21,·,100,·
O=S1(=O)C=C(Sc2nc3ccccc3s2)c2ccccc21,6,-9,0,-98*,-5
Cc1cc(C)n(CCCN2CCC(C(=O)Nc3cccc(-c4cccc(F)c4)c3)CC2)n1,34*,-29,-8,-20,-58*
CCOc1ccccc1OCCCOc1ccc(C)cc1Cl,3,5,-6,28,-86*
COc1ccc(OC2(C)CCN(Cc3ccc(-c4ccccc4)o3)C2)cc1 (stereo not drawn),·,-18,·,-128*,·
CN(CC(=O)Nc1ccccc1C(F)(F)F)C(=O)c1ccc2c(=O)n3c(nc2c1)CCC3,3,4,-5,-24,-32*
O=C1C(=C(I)I)c2ccccc2-c2ccccc21,·,-35,·,-100*,·
O=[N+]([O-])c1cccc(/C=N/N2CCN(Cc3ccccc3)CC2)c1,-1,-14,-4,4,-30
COc1ccc(-c2nc3ccccc3n3c(-c4cccc(C)c4)c4c(=O)n(C)c(=O)n(C)c4c23)cc1,3,-10,-5,·,0
COc1ccc(OCCSc2nc(C)nc3ccccc23)cc1,11,55*,5,63,6
Cc1cccc(N2CCN(CC(O)COc3ccc4ccccc4c3)CC2)c1 (stereo not drawn),·,47*,·,?,·
c1ccc(CCNc2ncnc3c2cnn3-c2ccccc2)cc1,-2,-2,-9,23,21
CCCc1nnc(SCC(=O)N(CC)CC)n1CC1CCCO1 (stereo not drawn),3,8,-2,28,-5
CC1CN(CCCCSc2ccccc2)CC(C)O1 (stereo not drawn),4,-20,5,-11,-4
Nc1nc(N)c(S(=O)(=O)c2ccccc2)c(Nc2ccccc2)n1,-1,-4,-1,·,12
CCOC(=O)c1cc(-c2ccccc2)n(CCCC(=O)Nc2ccc(C)c(C)c2)c1C,6,-1,-9,·,-48*
NC1[C@H]2CN(c3nc4c(cc3F)c(=O)c(C(=O)O)cn4-c3ccc(F)cc3F)C[C@@H]12 (stereo partly drawn),·,3,·,·,·
Cc1nn(-c2ccccc2)c2c1cc1c(=O)n(C)c(=O)nc-1n2-c1cccc(Cl)c1,0,2,0,·,-12
C=C1CC(COc2ccc3c(C)c(Cl)c(=O)oc3c2)(c2ccccc2)OC1=O (stereo not drawn),·,-24,·,-99*,·
O=C(Nc1cccc(C(F)(F)F)c1)c1cc(-c2ccco2)on1,-1,-21,-3,-9,24
COc1ccc(N=C2NC(=O)C(CO)(CO)S2)cc1,2,-7,-10,-9,-51*
Cc1cnc(NS(=O)(=O)c2ccc(Cl)cc2)c(Br)c1,1,-7,-1,2,-38*
O=c1c2c3c(sc2n(CCN2CCCC2)c(=O)n1Cc1ccco1)CCCCC3,4,-10,-6,-64*,13
CC(C)(C)OC(=O)N1CCC(c2c(C(=O)NCc3cccc(Cl)c3)cnn2-c2ccc(F)cc2)CC1,2,-12,-9,·,-43*
